Columns and labels:
[1] = target: Tyrosine-protein kinase SYK (Homo sapiens) (UniProt P43405); conditions: at 1 µM
[2] = target: T1, Tyrosine-protein kinase Tec (Homo sapiens) (UniProt P42680); conditions: at 0.1 µM
T1 sequence (whole entry): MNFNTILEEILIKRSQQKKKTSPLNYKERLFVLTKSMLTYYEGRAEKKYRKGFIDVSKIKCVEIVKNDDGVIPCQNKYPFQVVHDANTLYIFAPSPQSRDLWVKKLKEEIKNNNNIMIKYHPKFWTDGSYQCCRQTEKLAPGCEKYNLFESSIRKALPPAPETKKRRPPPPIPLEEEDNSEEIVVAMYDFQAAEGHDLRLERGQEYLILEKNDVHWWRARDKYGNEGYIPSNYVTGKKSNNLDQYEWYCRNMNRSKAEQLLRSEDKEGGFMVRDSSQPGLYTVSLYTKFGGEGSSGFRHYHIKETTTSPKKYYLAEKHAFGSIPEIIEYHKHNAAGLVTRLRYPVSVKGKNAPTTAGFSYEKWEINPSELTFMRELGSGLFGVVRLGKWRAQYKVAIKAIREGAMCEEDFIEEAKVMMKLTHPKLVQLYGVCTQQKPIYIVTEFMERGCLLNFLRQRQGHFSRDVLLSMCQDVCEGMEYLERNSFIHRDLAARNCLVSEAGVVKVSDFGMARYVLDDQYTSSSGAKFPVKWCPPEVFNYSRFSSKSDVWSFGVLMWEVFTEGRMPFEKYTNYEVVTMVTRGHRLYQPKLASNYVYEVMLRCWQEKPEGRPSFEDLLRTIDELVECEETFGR

[3] = target: T1, Tyrosine-protein kinase Tec (Homo sapiens); conditions: at 1 µM
[4] = target: Angiopoietin-1 receptor (Homo sapiens) (UniProt Q02763); conditions: at 0.1 µM
[5] = target: Angiopoietin-1 receptor (Homo sapiens) (UniProt Q02763); conditions: at 1 µM
[6] = target: T2, Non-receptor tyrosine-protein kinase TNK1 (Homo sapiens) (UniProt Q13470); conditions: at 0.1 µM
T2 sequence (whole entry): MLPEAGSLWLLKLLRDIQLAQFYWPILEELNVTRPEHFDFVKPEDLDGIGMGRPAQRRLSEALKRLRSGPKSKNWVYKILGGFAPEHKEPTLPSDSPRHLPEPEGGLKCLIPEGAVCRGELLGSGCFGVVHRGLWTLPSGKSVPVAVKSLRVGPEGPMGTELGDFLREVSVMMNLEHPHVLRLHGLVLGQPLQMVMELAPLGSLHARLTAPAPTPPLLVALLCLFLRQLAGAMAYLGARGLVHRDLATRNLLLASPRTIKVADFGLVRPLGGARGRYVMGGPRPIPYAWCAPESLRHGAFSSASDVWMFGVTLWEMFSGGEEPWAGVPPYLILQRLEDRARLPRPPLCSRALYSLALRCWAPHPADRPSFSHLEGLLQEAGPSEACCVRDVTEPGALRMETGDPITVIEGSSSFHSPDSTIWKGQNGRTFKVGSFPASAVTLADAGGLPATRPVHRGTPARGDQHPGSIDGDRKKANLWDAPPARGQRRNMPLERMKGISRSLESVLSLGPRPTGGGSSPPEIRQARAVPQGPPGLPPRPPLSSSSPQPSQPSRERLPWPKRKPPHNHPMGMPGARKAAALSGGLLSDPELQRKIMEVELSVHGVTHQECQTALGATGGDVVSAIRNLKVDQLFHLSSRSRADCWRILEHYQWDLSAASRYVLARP

[7] = target: T2, Non-receptor tyrosine-protein kinase TNK1 (Homo sapiens); conditions: at 1 µM
[8] = target: Activated CDC42 kinase 1 (Homo sapiens) (UniProt Q07912); conditions: at 0.1 µM
[9] = target: Activated CDC42 kinase 1 (Homo sapiens) (UniProt Q07912); conditions: at 1 µM
[10] = target: High affinity nerve growth factor receptor (Homo sapiens) (UniProt P04629); conditions: at 0.1 µM
[11] = target: High affinity nerve growth factor receptor (Homo sapiens) (UniProt P04629); conditions: at 1 µM
[12] = target: BDNF/NT-3 growth factors receptor (Homo sapiens) (UniProt Q16620); conditions: at 0.1 µM
[13] = target: BDNF/NT-3 growth factors receptor (Homo sapiens) (UniProt Q16620); conditions: at 1 µM
[14] = target: NT-3 growth factor receptor (Homo sapiens) (UniProt Q16288); conditions: at 0.1 µM
[15] = target: NT-3 growth factor receptor (Homo sapiens) (UniProt Q16288); conditions: at 1 µM
[16] = target: T3, Tyrosine-protein kinase TXK (Homo sapiens) (UniProt P42681); conditions: at 0.1 µM
T3 sequence (whole entry): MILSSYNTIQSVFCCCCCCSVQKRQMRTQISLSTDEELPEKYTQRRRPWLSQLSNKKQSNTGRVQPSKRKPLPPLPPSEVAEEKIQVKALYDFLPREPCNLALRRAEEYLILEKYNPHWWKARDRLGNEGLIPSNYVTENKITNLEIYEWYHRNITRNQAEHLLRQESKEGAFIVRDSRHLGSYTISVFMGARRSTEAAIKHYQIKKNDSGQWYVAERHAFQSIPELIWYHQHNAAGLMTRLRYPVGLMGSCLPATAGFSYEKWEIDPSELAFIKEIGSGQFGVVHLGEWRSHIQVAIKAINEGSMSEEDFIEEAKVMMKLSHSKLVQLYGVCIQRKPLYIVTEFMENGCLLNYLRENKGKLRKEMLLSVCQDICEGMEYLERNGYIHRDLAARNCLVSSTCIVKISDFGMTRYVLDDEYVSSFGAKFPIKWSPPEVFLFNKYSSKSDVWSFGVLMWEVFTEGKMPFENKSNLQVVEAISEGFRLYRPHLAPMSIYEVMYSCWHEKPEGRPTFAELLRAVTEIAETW

[17] = target: T3, Tyrosine-protein kinase TXK (Homo sapiens); conditions: at 1 µM
[18] = target: Non-receptor tyrosine-protein kinase TYK2 (Homo sapiens) (UniProt P29597); conditions: at 0.1 µM;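 further: each value is a mean of the inhibition readings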
[19] = target: T4, Dual specificity protein kinase TTK (Homo sapiens) (UniProt P33981); conditions: at 1 µM;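 further: reported figures are mean TTK inhibition at 1 µM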
T4 sequence (whole entry): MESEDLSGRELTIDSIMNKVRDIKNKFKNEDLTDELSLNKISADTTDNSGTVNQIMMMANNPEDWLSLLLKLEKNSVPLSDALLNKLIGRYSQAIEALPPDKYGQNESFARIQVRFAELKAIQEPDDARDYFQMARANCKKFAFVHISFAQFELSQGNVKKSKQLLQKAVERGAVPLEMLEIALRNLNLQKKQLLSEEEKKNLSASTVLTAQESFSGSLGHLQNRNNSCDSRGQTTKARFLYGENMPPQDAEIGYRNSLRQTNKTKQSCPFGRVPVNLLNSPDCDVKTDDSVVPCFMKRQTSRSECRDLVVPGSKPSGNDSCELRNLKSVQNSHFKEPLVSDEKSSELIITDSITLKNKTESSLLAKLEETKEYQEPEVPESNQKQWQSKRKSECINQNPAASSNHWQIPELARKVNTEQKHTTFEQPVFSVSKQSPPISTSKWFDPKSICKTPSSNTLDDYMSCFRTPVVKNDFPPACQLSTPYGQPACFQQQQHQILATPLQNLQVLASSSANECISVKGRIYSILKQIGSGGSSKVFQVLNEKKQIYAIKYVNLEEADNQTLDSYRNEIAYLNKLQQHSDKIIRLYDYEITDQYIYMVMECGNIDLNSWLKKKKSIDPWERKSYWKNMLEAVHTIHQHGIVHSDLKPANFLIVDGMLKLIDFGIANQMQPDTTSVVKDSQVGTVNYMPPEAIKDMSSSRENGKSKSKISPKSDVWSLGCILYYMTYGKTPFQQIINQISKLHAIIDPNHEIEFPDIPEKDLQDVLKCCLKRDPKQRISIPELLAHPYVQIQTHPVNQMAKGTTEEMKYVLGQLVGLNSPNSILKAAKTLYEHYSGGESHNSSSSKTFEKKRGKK

[20] = target: T5, Aurora kinase A (Homo sapiens) (UniProt O14965); conditions: at 0.1 µM;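 further: each reported value is a mean percent inhibition of Aurora-A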
T5 sequence (whole entry): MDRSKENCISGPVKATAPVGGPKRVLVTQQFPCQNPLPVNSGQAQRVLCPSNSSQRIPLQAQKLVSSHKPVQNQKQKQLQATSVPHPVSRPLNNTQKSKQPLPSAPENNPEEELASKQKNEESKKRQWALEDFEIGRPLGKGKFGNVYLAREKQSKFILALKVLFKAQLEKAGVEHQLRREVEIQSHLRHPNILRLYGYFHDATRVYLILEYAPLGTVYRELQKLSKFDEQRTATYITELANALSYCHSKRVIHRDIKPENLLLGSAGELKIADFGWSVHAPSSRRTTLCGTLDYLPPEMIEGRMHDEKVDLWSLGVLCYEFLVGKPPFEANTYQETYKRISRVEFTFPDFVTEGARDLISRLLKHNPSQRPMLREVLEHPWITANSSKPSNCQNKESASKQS

Chain of Activated CDC42 kinase 1 (Homo sapiens) (Q07912 whole entry, looked up): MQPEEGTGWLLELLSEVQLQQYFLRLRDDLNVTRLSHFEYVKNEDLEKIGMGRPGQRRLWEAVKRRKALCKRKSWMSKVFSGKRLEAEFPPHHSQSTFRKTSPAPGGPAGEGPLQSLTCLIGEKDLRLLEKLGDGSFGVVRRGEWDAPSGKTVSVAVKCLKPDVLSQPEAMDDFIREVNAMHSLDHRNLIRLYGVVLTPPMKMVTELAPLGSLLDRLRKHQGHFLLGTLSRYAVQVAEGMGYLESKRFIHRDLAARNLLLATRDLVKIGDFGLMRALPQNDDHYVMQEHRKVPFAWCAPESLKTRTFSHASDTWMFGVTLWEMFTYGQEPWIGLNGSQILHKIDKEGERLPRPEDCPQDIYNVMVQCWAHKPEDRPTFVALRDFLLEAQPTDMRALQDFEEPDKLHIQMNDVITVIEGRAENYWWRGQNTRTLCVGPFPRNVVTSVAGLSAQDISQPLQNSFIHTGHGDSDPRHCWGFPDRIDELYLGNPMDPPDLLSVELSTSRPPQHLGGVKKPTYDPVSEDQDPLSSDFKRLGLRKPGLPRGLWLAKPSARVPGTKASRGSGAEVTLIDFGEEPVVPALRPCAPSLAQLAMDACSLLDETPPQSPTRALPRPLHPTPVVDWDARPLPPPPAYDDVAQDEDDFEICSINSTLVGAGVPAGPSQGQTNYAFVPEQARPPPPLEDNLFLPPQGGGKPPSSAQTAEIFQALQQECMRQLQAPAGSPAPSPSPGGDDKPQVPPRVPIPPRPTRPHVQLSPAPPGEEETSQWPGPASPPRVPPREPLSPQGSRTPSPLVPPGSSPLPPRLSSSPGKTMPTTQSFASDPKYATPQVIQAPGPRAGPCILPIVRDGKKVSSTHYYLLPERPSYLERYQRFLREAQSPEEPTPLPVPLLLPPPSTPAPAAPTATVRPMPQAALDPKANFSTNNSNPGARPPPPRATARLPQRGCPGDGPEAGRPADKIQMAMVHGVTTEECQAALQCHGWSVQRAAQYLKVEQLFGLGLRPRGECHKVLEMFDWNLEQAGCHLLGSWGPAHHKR
Chain of BDNF/NT-3 growth factors receptor (Homo sapiens) (Q16620 32-822 limits assumed): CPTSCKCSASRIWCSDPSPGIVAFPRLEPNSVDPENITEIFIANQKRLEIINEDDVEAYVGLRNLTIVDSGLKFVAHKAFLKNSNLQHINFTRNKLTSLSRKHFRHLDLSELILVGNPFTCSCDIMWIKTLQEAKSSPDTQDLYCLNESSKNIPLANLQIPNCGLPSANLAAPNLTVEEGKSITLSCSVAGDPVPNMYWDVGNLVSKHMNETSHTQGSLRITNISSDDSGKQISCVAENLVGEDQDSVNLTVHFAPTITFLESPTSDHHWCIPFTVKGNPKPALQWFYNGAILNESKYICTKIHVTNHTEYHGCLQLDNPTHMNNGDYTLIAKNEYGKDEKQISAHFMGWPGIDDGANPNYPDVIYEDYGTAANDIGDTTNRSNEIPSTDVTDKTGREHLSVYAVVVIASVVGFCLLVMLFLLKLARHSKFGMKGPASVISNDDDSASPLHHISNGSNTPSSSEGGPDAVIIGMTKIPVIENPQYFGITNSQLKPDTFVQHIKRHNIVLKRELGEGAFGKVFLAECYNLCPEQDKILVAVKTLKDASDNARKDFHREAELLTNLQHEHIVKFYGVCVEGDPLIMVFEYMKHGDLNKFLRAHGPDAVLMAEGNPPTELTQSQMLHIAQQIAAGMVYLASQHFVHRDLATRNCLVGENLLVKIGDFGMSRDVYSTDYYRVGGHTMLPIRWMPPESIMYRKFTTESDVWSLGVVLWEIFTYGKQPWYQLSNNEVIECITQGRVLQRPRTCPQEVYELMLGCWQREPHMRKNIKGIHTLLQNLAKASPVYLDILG
Chain of Non-receptor tyrosine-protein kinase TYK2 (Homo sapiens) (P29597 whole entry): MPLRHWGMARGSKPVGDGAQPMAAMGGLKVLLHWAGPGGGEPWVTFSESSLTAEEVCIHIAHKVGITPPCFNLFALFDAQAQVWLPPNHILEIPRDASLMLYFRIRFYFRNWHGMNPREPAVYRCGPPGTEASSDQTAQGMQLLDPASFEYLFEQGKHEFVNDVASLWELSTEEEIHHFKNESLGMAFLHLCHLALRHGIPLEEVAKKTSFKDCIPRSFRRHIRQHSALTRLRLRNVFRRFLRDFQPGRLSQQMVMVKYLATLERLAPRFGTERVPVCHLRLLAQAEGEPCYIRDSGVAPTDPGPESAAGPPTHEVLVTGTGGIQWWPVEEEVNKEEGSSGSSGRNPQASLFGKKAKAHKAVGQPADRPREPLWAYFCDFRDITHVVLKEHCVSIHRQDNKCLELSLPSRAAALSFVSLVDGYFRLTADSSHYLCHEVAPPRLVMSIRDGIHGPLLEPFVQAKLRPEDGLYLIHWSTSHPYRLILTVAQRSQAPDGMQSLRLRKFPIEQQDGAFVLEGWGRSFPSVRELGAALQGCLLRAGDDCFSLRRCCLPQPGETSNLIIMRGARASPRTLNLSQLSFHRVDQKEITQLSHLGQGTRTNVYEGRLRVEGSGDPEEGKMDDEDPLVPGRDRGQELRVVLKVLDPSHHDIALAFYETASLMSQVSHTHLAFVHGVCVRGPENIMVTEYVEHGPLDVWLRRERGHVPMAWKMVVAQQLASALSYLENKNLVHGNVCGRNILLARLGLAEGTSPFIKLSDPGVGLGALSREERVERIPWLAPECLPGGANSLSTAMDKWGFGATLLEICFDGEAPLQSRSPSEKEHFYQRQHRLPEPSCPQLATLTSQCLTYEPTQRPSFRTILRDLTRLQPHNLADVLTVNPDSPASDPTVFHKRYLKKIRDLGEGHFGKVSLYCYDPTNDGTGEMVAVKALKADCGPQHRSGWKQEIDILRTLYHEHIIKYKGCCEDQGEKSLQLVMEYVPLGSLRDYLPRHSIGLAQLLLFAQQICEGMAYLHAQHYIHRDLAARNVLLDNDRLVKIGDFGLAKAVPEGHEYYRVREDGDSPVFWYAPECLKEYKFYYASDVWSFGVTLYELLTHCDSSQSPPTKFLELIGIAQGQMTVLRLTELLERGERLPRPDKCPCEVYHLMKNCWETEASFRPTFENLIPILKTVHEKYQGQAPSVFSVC
Chain of High affinity nerve growth factor receptor (Homo sapiens) (P04629 33-796 limits assumed): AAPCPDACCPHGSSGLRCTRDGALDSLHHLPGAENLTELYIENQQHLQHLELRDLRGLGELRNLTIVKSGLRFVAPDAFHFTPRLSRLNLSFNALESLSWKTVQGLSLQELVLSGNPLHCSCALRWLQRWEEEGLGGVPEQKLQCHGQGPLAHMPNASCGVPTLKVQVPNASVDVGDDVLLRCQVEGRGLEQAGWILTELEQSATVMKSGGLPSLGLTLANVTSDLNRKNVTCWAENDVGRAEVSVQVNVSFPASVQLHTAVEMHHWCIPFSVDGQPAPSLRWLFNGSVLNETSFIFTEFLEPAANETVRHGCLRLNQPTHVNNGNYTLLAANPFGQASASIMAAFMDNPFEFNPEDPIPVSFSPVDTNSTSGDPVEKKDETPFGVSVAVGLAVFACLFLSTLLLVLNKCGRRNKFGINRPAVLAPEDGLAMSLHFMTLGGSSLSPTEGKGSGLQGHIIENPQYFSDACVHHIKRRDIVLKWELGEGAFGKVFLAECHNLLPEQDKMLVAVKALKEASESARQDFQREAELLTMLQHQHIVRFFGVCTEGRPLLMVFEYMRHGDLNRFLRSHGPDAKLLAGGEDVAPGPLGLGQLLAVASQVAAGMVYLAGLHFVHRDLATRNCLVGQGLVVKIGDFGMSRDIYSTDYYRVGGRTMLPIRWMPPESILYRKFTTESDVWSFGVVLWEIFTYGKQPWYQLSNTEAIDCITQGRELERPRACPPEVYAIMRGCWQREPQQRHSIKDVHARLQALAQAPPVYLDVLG
Chain of Angiopoietin-1 receptor (Homo sapiens) (Q02763 whole entry): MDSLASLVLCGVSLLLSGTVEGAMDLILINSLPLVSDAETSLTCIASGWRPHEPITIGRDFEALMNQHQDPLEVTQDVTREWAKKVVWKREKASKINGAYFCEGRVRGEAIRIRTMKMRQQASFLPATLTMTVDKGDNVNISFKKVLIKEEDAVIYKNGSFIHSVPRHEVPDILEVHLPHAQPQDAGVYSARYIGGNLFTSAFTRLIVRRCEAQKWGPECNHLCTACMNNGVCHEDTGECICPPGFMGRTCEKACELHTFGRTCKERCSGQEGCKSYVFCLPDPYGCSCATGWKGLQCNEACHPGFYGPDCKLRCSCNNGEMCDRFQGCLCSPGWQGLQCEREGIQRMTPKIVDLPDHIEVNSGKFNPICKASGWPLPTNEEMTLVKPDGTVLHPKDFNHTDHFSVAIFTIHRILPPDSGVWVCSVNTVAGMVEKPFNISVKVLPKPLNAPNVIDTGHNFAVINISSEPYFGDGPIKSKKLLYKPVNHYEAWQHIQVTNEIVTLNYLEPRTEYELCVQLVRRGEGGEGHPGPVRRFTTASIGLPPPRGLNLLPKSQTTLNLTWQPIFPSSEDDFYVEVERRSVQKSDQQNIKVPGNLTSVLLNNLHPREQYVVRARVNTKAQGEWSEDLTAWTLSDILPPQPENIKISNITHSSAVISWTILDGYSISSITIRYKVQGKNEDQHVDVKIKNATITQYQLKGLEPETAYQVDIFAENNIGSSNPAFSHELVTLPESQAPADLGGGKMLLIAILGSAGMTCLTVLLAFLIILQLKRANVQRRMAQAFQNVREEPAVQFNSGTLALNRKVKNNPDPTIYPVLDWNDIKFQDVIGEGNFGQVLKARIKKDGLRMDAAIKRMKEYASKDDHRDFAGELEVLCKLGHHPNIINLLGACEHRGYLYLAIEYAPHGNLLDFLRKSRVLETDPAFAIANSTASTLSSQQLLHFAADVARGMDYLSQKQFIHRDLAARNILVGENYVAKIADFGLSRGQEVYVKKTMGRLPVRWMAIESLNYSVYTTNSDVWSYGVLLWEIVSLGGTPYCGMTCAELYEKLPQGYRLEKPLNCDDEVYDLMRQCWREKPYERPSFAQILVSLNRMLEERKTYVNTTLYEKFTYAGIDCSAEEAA

Compound | inhibition [1] [%] | inhibition [2] [%] | inhibition [3] [%] | inhibition [4] [%] | inhibition [5] [%] | inhibition [6] [%] | inhibition [7] [%] | inhibition [8] [%] | inhibition [9] [%] | inhibition [10] [%] | inhibition [11] [%] | inhibition [12] [%] | inhibition [13] [%] | inhibition [14] [%] | inhibition [15] [%] | inhibition [16] [%] | inhibition [17] [%] | inhibition [18] [%] | inhibition [19] [%] | inhibition [20] [%]
CC(C)c1ccc2c(c1)NC(=O)/C2=N/Nc1ccc(S(N)(=O)=O)cc1 | 1.53 | 1.22 | 3.98 | 1.55 | 3.02 | 2.2 | 9.9 | 0.13 | 4.69 | 3.96 | 26.1 | 4.87 | 31.5 | 7.71 | 34.9 | 1.51 | 3.5 | 0.63 | 3.55 | 1.5
COc1cc2ncnc(Nc3ccc(C)c(O)c3)c2cc1OC | 0.27 | 11.1 | 36.6 | 3.58 | 17.7 | 5.34 | 23.8 | 1.4 | 5.7 | 1.85 | 2.17 | 3.65 | 6.25 | 1.67 | 7.05 | 8.65 | 29.5 | -5.98 | 7.27 | 2.56
OCc1ccc(-c2nc(-c3ccccn3)c(-c3ccc4c(c3)OCO4)[nH]2)cc1 | -0.31 | 7.61 | 11.1 | 2.48 | 6.23 | 5.37 | -4.68 | 1.72 | 2.78 | 3.27 | 3.45 | 3.16 | 1 | 4.37 | 3 | 6.42 | 12.5 | -1.9 | 9.01 | 4.4
Cc1ccc(NC(=O)CC2CC2)cc1-c1ccc(C(=O)NCC2CC2)cc1 | 0.5 | 5.07 | 8.67 | 2.75 | 6.74 | 2.27 | 10.1 | 0.82 | 3.94 | 3.3 | 1.04 | 1.14 | 3.38 | 2.32 | 4.16 | 3.64 | 5.85 | -4.51 | 7.66 | 4.04
CCS(=O)(=O)c1ccc(OC)c(Nc2nccc(N(C)c3ccc4c(C)n[nH]c4c3)n2)c1 | -6.17 | 4.3 | 27 | 6.69 | 46.3 | 40 | 82.5 | 2.32 | 22.8 | 2.86 | 11.7 | 5.19 | 14.1 | 4.34 | 17.5 | 1.6 | 26.2 | -6.13 | 11.9 | 4.98
ON=C1CCc2cc(-c3nc(C4CCNCC4)[nH]c3-c3ccncc3)ccc21 | 0.36 | 1.46 | 2.88 | 1.37 | 1.77 | -4.28 | -5.17 | -0.93 | -2.5 | -3.45 | -1.26 | -0.05 | -1.18 | -1.73 | -0.26 | 1.85 | 2.25 | -1.08 | 2.17 | -0.5
COc1ccc(-c2nn3ncccc3c2-c2ccnc(Nc3cccc(C(F)(F)F)c3)n2)cc1 | -2.11 | 1.14 | 4.73 | 2.11 | 9.2 | 7.47 | 9.47 | 0.73 | 0.85 | 1.79 | 3.94 | 1.95 | 3.32 | 2.64 | 1.56 | 0.17 | 3.03 | 0.38 | 6.51 | 2.9
CCn1c(-c2nonc2N)nc2ccc(F)cc21 | -1.93 | 6.29 | 3.97 | 2.7 | 1.79 | 7.71 | 9.97 | 1.53 | 3.08 | 2.92 | 2.84 | 4.03 | 4.23 | 3.74 | 4.75 | 1.94 | 0.47 | -3.66 | 11.6 | 3.17
c1ccc(Cc2nc3ccc(Nc4ncnc5ccccc45)cc3[nH]2)cc1 | -0.79 | 4.4 | 8.08 | 2.5 | 5.58 | 1.92 | 11.4 | 1.45 | 3.26 | 2.77 | 0.18 | 2.44 | 3.35 | -0.16 | 2.9 | 2.03 | 4.47 | -9.76 | 19 | 2.6
O=C1Nc2ccc(-c3cccnc3)cc2C1=Cc1cc(Br)c(O)c(Br)c1 | -2.96 | 3.68 | 8.99 | 1.2 | 2.63 | 52.5 | 80.6 | 1.09 | 3.05 | 4.7 | 12.8 | 2.93 | 12.2 | 4.91 | 24.1 | 2.22 | 6.14 | 0.81 | 7.48 | 15.5
Nc1nccc(C#Cc2cncnc2Nc2ccc(OCc3cccc(F)c3)c(Cl)c2)n1 | -0.63 | 5.34 | 13.6 | 4.38 | 3.5 | 5.1 | 8.89 | 1.73 | 3.21 | 4.45 | 9.29 | 3.48 | 11.3 | 2.67 | 9.94 | 3.85 | 8.58 | -3.29 | 14.2 | 1.06
O=C(Nc1ccc(Oc2ccc3[nH]c(NC(=O)c4ccco4)nc3c2)cc1)Nc1cc(C(F)(F)F)ccc1F | -2.67 | -1.71 | 0.35 | 49.4 | 82.4 | 9.16 | 58.6 | 0.17 | 0.5 | 30.2 | 85.5 | 27.8 | 73.9 | 30.8 | 89.6 | -1.98 | -1.15 | 1.41 | 13.6 | -1.76
